“And” between values parts separate entries of the source, which are not always exact repeats. Equal entries are not always repeated. Inconclusive results are not listed. The source made the active and inactive calls. Unless noted, the call rests on the fitted dose curve; in most records, active means well fitted curve in the direction sought with a large enough effect; inconclusive means small, poorly fitted or top-dose-only effect, or another doubt; inactive means no such curve, though single readings can be large; an effect the other way counts as inactive or inconclusive.
What was measured:
[1] = molecular target: Glucocorticoid receptor (Homo sapiens) (UniProt P04150); test: GR-GFP Redistribution (AID 450;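 active means compounds whose dose series gives a full or clear partial fitted curve of increased nuclear translocation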; further: potency means the concentration at half of the fitted maximal effect); settings: U2OS GR-GFP nuclear translocation, laser cytometry, 2 h
Chain of Glucocorticoid receptor (Homo sapiens) (P04150 whole entry, looked up, the tested form may be a part): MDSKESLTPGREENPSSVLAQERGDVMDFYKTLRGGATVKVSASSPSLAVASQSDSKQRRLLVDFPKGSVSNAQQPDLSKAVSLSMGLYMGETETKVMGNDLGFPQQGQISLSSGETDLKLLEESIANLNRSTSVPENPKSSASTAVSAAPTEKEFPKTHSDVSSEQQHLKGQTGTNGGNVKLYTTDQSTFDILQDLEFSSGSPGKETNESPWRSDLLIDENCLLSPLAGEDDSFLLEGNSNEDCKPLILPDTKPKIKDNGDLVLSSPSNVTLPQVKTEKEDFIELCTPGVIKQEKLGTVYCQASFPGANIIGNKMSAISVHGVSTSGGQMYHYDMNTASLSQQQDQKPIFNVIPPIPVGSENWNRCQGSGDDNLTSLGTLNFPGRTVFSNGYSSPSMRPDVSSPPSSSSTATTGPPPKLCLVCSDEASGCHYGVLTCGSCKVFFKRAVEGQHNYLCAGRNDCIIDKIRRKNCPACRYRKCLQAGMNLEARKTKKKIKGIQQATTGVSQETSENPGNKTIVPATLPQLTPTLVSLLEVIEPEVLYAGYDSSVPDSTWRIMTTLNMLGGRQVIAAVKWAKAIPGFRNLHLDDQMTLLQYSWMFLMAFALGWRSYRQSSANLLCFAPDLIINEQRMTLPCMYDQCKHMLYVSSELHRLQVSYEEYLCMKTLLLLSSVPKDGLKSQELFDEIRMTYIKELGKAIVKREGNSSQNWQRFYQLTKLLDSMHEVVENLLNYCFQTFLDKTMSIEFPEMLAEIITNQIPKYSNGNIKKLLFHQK

[2] = molecular target: Glucocorticoid receptor (Homo sapiens) (UniProt P04150); test: GR-EFC Redistribution (AID 451; calls by dose curve; further: potency means the concentration at half of the fitted maximal effect); settings: CHO-K1 GR-EFC translocation, beta-gal luminescence, 2 h
Outline: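 CHO-K1 cells expressing nuclear EA and GR-ED fragments of b-gal; compounds titrated up to 46 uM final, 2 h at 37 C. GR nuclear translocation read as complemented b-gal luminescence after 1 h RT detection.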

[3] = molecular target: Ubiquitin carboxyl-terminal hydrolase 1 (Homo sapiens) (UniProt O94782); test: Inhibitors of USP1/UAF1: Pilot qHTS (AID 504865); settings: purified USP1/UAF1, Ub-rhodamine cleavage fluorescence; series mostly up to 114 µM;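 further: rhodamine fluorescence freed from ubiquitin-rhodamine substrate followed over time; top concentration of the series differs between compounds; on the % scale 0 is the no-effect control and ±100 the full control effect; nearly all actives have a fitted effect of over 35% in size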
Outline: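 1nM USP1/UAF1 + cpd, 15 min RT; start w/ Ub-Rho 150nM final; kinetic FL 480/540 nm, 6 reads q60 s. Buffer 50mM HEPES pH 7.8, 0.5mM EDTA, 1mM TCEP, 0.01% Tween-20, 0.1 mg/ml BSA.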

[4] = molecular target: DNA dC->dU-editing enzyme APOBEC-3G (Homo sapiens) (UniProt Q9HC16); test: qHTS for inhibitors of Vif-A3G interactions: Validation (AID 588379); settings: Vif-A3G protein interaction assay; series mostly up to 46.1 µM; further: 0% is about no effect
Chain of DNA dC->dU-editing enzyme APOBEC-3G (Homo sapiens) (Q9HC16 whole entry, looked up): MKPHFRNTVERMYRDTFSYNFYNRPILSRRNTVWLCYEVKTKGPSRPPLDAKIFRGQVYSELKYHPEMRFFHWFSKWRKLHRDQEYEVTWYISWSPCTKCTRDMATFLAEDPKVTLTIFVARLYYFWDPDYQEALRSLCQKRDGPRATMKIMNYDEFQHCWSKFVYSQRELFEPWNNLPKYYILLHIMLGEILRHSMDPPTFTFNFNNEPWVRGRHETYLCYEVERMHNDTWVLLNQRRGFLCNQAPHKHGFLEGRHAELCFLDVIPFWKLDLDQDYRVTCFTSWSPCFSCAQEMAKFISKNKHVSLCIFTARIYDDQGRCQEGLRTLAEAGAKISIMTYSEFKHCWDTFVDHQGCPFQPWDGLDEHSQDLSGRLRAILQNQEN
Outline: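 HeLa cells stably expressing Vif and A3G-eYFP, 700 cells/well, incubated overnight at 37 deg C, then exposed to compound overnight at 37 deg C. Inhibition of Vif-mediated degradation read as increased yellow fluorescence (Ex 488/Em 500-530) by laser-scanning cytometry.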

[5] = system: Zika virus NS2B-NS3 protease; test: Primary screen GU AMC qHTS for Zika virus inhibitors (AID 1347154); settings: Zika NS2B-NS3 unlinked protease, AMC fluorogenic substrate; series mostly up to 54.1 µM;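 further: 0% = no-inhibitor control and -100% = no-enzyme control; nearly all actives have a fitted effect of over 70% in size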
Outline: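 Unlinked Zika NS2B hydrophilic domain–NS3 protease complex at 25 nM in 10 mM Tris-HCl pH 8.0, 0.01% Tween 20, with an AMC peptide substrate. Fluorescence change (340/450 nm) over 15 min at room temperature, normalized to controls, fitted to 4-parameter Hill.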

[6] = AP1 Signaling Pathway (AID 357; active means well fitted curve in either direction with a large enough effect, not every such curve was filed as active;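 further: ME-180 reporter cells stimulated with EGF at its EC50 level; on the % scale 0 is the no-effect control and ±100 the full control effect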); settings: ME-180 AP-1-bla reporter, EGF-induced, beta-lactamase ratio, 5 h; series mostly up to 38 µM
Outline: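 First, ME-180 AP-1-bla cells were cultured overnight at 37 °C in low-serum Opti-MEM. Next, titrated compounds with EC50 EGF were incubated 5 hours. Finally, CCF4 was added for 2.5 hours and the 460/530 nm ratio recorded.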

[7] = molecular target: Cytochrome P450 1A2 (Homo sapiens) (UniProt P05177); test: p450-cyp1a2 (AID 410; calls by dose curve; further: potency means the concentration at half of the fitted maximal effect;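 on activity change, negative = inhibition: -100% = full effect of reference inhibitor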); settings: recombinant CYP1A2, luciferin-ME demethylation, luminescence; series mostly up to 57 µM
Chain of Cytochrome P450 1A2 (Homo sapiens) (P05177 whole entry, looked up): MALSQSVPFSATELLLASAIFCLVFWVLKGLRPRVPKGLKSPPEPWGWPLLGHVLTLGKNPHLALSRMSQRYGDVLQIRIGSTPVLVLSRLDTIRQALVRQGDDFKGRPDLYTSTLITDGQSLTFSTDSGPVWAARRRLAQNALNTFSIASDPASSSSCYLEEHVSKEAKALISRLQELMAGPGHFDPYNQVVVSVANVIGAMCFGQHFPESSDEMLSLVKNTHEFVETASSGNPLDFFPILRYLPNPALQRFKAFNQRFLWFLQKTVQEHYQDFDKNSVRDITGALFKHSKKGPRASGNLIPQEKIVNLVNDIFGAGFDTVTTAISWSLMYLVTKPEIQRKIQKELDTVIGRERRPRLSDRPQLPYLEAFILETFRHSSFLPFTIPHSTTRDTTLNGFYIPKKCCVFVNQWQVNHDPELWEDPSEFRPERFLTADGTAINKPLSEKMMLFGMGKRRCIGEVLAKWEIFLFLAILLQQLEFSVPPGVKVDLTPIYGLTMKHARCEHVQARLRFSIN
Outline: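 Human CYP1A2 (20nM) demethylated Luciferin-ME at its Km (100uM) in 100mM KPO4. After 10 min compound preincubation, NADPH regeneration ran the reaction 60 min at room temperature. Luciferin was read by luminescence, normalized to 57 uM furafylline.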

[8] = Stat Signaling Pathway (AID 446; active means well fitted curve in either direction with a large enough effect, not every such curve was filed as active;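 further: ME-180 cervical cancer cells given 40 pM IL-6 alongside compound; SIE-controlled beta-lactamase reporter measured as 460/530 nm FRET emission ratio; on the % scale 0 is the no-effect control and ±100 the full control effect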); settings: ME-180 SIE beta-lactamase reporter, IL-6 stimulated, 5 h; series mostly up to 38 µM
Outline: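 ME-180 cells carrying a SIE-driven beta-lactamase reporter are stimulated with 40 pM IL-6 for 5 h at 37C in the presence of compound. The 460/530 nm FRET substrate ratio is read after 2.5 h at RT. Data are normalised to 300 pM IL-6 and to 125 nM JAK inhibitor controls.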

[9] = molecular target: Mitogen-activated protein kinase 10 (Mus musculus) (UniProt Q61831); test: JNK3 AlphaScreen Assay (AID 530; active means well fitted curve in either direction with a large enough effect, not every such curve was filed as active;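 further: kinase came from lysate of stimulated human HepG2 cells; signal reports phosphorylation of biotinylated GST-cJun 1-79 at Ser73 with 10 µM ATP; on the % scale 0 is the no-effect control and ±100 the full control effect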); settings: JNK3 lysate, c-Jun phosphorylation; series mostly up to 57.1 µM
Outline: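 qHTS format: compounds tested as titrations against IL-1beta/TNF-alpha-activated HepG2 lysate JNK3 with biotin-GST-cJun substrate and 10 uM ATP at room temperature. Loss of anti-phospho-cJun AlphaScreen signal indicates inhibition.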

[10] = molecular target: 3',5'-cyclic-AMP phosphodiesterase 4B (Homo sapiens) (UniProt Q07343); test: qHTS Assay for Inhibitors of PDE-IV (AID 607; active means well fitted activation curve with a large enough effect in the main read-out, with a control signal flat, not every such curve was filed as active; further: % of control where 0% means no effect); settings: HEK293 ACTOne CNG channel cells, membrane potential fluorescence; series mostly up to 22.9 µM
Chain of 3',5'-cyclic-AMP phosphodiesterase 4B (Homo sapiens) (Q07343 whole entry, looked up): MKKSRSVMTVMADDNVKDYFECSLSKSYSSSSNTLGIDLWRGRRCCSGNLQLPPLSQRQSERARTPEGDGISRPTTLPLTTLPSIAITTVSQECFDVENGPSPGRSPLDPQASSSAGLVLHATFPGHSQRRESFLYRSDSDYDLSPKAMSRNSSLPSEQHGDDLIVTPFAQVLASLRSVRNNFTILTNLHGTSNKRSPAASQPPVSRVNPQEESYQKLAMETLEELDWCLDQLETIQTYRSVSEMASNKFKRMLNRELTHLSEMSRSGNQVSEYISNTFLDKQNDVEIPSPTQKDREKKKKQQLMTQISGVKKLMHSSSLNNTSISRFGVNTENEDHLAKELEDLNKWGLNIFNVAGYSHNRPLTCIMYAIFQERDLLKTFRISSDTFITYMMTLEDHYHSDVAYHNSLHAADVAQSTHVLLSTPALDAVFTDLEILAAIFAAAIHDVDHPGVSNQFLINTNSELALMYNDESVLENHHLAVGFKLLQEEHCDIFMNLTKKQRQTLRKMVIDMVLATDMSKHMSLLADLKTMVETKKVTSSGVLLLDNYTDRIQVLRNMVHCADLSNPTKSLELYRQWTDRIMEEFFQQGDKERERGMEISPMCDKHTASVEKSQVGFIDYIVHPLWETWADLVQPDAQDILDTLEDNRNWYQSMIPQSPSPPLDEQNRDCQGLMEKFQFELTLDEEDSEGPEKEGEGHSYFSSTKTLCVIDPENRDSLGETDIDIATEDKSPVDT
Outline: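 HEK293 ACTOne cells with CNG channel (1000/well), endogenous PDE4; membrane potential dye, compounds up to 22.9 uM final. Fluorescence Ex 535/Em 590; RO 20-1724 (100 uM final) as reference.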

[11] = molecular target: Guanine nucleotide-binding protein G(i) subunit alpha-1 (Homo sapiens) (UniProt P63096); test: qHTS Assay for Inhibitors of RGS12 GoLoco Motif Activity (Green Fluorophore) (AID 879); settings: Galphai1/FITC-RGS12 GoLoco peptide, fluorescence polarization; series mostly up to 57.1 µM;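 further: 0% = labeled peptide with Gαi1 and full inhibition = labeled peptide alone without protein; negative values mean loss of peptide binding seen as reduced polarization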
Chain of Guanine nucleotide-binding protein G(i) subunit alpha-1 (Homo sapiens) (P63096 whole entry, looked up): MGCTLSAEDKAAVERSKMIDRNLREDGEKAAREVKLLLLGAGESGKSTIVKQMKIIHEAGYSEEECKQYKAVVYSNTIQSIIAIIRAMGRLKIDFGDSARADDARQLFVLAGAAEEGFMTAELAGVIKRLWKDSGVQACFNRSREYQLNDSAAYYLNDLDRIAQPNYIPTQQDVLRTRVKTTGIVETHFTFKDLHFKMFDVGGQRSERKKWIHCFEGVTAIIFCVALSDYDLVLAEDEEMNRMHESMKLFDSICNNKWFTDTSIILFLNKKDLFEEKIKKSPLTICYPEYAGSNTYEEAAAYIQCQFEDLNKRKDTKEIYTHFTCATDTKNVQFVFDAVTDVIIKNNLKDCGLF
Outline: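 Fluorescence polarization assay: 50 nM Gαi1 with 10 nM FITC-labeled RGS12 GoLoco peptide in 10 mM Tris pH 7.5, 150 mM NaCl, 0.1 mM GDP, 0.05% NP40, 10 min at room temperature with compound.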

[12] = molecular target: Pyruvate kinase (Leishmania mexicana) (UniProt Q27686); test: qHTS Validation Assay for Inhibitors of Leishmania Mexicana Pyruvate Kinase (AID 945);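 further: 0% = DMSO only neutral control wells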; settings: purified L. mexicana pyruvate kinase, enzyme activity, E451W mutant enzyme; series mostly up to 57.5 µM
Chain of Pyruvate kinase (Leishmania mexicana) (Q27686 2-499 E452W): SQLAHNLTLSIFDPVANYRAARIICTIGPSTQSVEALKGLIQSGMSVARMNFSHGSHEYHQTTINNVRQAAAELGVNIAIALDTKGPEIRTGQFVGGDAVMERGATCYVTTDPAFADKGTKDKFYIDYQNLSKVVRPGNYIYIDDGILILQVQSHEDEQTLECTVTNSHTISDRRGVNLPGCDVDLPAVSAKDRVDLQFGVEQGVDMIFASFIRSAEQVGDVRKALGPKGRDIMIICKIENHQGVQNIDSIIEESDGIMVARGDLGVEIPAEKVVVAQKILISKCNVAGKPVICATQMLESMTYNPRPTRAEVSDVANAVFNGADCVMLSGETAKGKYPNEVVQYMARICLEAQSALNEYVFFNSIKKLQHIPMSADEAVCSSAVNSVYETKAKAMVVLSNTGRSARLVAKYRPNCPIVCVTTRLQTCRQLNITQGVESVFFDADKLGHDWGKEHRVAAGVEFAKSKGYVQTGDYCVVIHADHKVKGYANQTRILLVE
Outline: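 Read-out: luminescence from PKLight stop/detection reagent, data normalized to DMSO. Reaction: 0.2 nM E451W LmPYK, 0.5 mM PEP, 0.1 mM ADP, pH 7.2, 1 h room temperature.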

[13] = molecular target: Pyruvate kinase PKM (Homo sapiens) (UniProt P14618); test: qHTS Assay for Activators of Human Muscle Pyruvate Kinase (AID 954; active means well fitted curve in the direction sought with a large enough effect, not every such curve was filed as active;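 further: 0% = uninhibited enzyme and -100% = no enzyme or full thiadiazolimine inhibition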); settings: purified human muscle pyruvate kinase, luciferase-coupled luminescence, 1 h; series mostly up to 57.5 µM
Chain of Pyruvate kinase PKM (Homo sapiens) (P14618 whole entry, looked up): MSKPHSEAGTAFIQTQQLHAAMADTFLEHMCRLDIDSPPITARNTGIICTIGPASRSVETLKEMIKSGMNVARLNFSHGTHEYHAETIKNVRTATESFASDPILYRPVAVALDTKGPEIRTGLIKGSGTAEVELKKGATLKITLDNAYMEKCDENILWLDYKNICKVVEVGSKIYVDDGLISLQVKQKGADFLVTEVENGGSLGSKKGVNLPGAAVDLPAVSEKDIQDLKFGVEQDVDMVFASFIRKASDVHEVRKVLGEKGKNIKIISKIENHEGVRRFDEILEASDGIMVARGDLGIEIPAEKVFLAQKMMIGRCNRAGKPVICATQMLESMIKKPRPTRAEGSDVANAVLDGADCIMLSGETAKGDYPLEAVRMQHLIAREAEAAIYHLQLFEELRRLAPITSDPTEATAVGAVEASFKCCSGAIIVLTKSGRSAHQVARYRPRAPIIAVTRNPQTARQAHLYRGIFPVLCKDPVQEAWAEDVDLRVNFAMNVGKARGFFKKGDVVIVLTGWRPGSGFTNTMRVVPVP
Outline: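 Purified human PKM2 (0.1 nM) with 0.5 mM PEP (Km) and 0.1 mM ADP in 50 mM imidazole pH 7.2, KCl, MgCl2, 1 h at room temperature; ATP formed read by coupled luciferase luminescence. Normalized to no-enzyme/110 uM thiadiazolimine inhibition; 0.3 nM enzyme column for activation.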

[14] = molecular target: Alpha-galactosidase (Coffea arabica) (UniProt Q42656); test: Counterscreen for Glucocerebrosidase Inhibitors: qHTS Assay for Coffee Bean alpha-Galactosidase at pH 4.5 (AID 957); settings: purified coffee bean alpha-galactosidase, fluorogenic substrate; series mostly up to 76.9 µM;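 further: plate controls were enzyme alone for no effect and no enzyme for full effect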
Chain of Alpha-galactosidase (Coffea arabica) (Q42656 whole entry, looked up): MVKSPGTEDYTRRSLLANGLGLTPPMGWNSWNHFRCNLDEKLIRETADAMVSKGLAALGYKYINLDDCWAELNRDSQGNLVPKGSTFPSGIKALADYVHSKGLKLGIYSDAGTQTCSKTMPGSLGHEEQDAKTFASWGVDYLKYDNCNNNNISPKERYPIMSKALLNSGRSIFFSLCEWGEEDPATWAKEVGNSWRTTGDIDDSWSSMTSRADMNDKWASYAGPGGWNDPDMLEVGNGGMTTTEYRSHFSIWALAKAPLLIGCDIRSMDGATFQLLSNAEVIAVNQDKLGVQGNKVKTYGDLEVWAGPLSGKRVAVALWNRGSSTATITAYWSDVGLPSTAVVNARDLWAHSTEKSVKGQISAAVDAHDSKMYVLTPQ
Outline: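 Green coffee bean enzyme (2 nM final) was incubated with compounds (0.7 nM to 77 uM) and 4-methylumbelliferyl alpha-D-galactopyranoside (80 uM final) in 50 mM citric acid, 0.005% Tween-20, pH 4.5, 20 min at room temperature; AC50 from Hill fits.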

[15] = molecular target: Alpha-galactosidase A (Homo sapiens) (UniProt P06280); test: Counterscreen for Glucocerebrosidase Inhibitors: qHTS Assay for Human alpha-Galactosidase at pH 4.5 (AID 992); settings: purified enzyme, fluorogenic substrate; series mostly up to 76.9 µM; further: 0% is about no effect
Chain of Alpha-galactosidase A (Homo sapiens) (P06280 whole entry, looked up): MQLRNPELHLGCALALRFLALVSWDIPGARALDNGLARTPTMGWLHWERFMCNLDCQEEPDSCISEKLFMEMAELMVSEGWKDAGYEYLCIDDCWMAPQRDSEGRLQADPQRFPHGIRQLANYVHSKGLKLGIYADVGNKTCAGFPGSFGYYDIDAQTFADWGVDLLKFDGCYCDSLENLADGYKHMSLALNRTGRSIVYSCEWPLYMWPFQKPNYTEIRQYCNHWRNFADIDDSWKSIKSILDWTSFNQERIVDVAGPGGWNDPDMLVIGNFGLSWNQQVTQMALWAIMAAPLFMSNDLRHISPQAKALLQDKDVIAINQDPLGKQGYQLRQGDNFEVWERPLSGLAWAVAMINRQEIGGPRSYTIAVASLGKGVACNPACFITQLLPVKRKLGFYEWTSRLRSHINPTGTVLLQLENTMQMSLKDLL
Outline: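 Human enzyme (2 nM) with 80 uM 4-methylumbelliferyl alpha-D-galactopyranoside in 50 mM citric acid, 0.005% Tween-20, pH 4.5, 20 min at room temperature. Compounds 0.7 nM–77 uM; fluorescence Ex 365/Em 440 after pH 10 stop; AC50 from Hill fits.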

[16] = molecular target: alpha-glucosidase (Oryza sativa, rice) (UniProt Q653V4); test: Counterscreen for Glucocerebrosidase Inhibitors: qHTS Assay for Rice alpha-Glucosidase at pH 5.0 (AID 997); settings: rice alpha-glucosidase enzyme activity; series mostly up to 76.9 µM;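 further: 0% = full activity with enzyme and -100% = basal without enzyme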
Outline: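 Rice alpha-glucosidase (4 nM final) with 400 uM 4-methylumbelliferyl-alpha-D-glucopyranoside in citrate buffer pH 5.0, 20 min at room temperature, stopped at pH 10; fluorescence 365/440 nm, compounds 0.7 nM–77 uM, AC50 from Hill fits.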

[17] = molecular target: Alpha-galactosidase (Coffea arabica) (UniProt Q42656); test: Counterscreen for Glucocerebrosidase Inhibitors: qHTS Assay for Coffee Bean alpha-Galactosidase at pH 5.9 (AID 998); settings: coffee bean alpha-galactosidase enzyme assay; series mostly up to 76.9 µM;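 further: plate controls were uninhibited enzyme for no effect and no-enzyme basal signal for full effect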
Outline: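 Green coffee bean enzyme (2 nM) with 4-methylumbelliferyl alpha-D-galactopyranoside (80 uM) in 50 mM citric acid, 0.005% Tween-20, pH 5.9, 20 min at room temperature; compounds 0.7 nM–77 uM. Stopped at pH 10, fluorescence Ex365/Em440; Hill-fit AC50.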

[18] = qHTS Assay for Lipid Storage Modulators (AID 1519; calls by dose curve); settings: Drosophila S3 cells, BODIPY lipid droplet/cell ratio, laser cytometry, cells loaded with oleic acid
Outline: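 Cells seeded at 5,000 per well were treated with compounds over a concentration series and loaded with oleic acid (400 uM, as added). Lipid droplet fluorescence (488 nm excitation, 500-530 nm channel) was read by laser-scanning cytometry and normalized to 20 uM Triacsin C.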

[19] = NFAT Signaling Pathway (AID 444; active means well fitted curve in either direction with a large enough effect, not every such curve was filed as active;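 further: carbachol stimulus at about its EC50 of 1 µM final; on the % scale 0 is the no-effect control and ±100 the full control effect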); settings: Jurkat NFAT-bla M1, carbachol, beta-lactamase ratio, 5 h
Outline: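 Jurkat cells with NFAT-driven β-lactamase reporter and co-expressed M1 receptor, stimulated with carbachol (final 1 uM, ~EC50), compound titration, 5 h at 37 °C. CCF4 loaded 1 h at RT; 460/530 nm ratio gave %activity and AC50.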

CCN1C[C@]2(COC(=O)c3ccccc3N3C(=O)C[C@H](C)C3=O)CC[C@H](OC)[C@@]34[C@@H]5C[C@H]6[C@H](OC)[C@H]5[C@](O)(C[C@@H]6OC)[C@@](O)([C@@H](OC)[C@@H]23)[C@@H]14
inactive: Potency [1] > 46 µM | Potency [2] > 46 µM | Potency [3] | Potency [4] | Potency [5]

O=C(Cc1ccc(Cl)c(Cl)c1)N1CCCC[C@H]1CN1CCCC1
inactive: outcome [6] | Potency [7] | outcome [8] | Potency [1] > 46 µM | Potency [2] > 46 µM | outcome [9] | Potency [10] | outcome [11] | outcome [12] | outcome [13] | outcome [14] | outcome [15] | outcome [16] | outcome [17] | Potency [4] | Potency [5]

c1cncc(C2CCCCN2)c1 (configuration not stated)
inactive: activity change, negative = inhibition ([18]; at 57.5 µM (top of the series)) 4.14% | Potency [3] | Potency [5]
20.8%: max response ([18]; measured here: lipid channel max response)
15%: max response ([18]; measured here: cell count channel max response)

CC(C)(Cc1c[nH]c2ccc(Cl)cc12)NCCOc1ccccc1OCC1CC1
inactive: Potency [1] > 46 µM | Potency [2] > 46 µM | outcome [9] | Potency [4] | Potency [5]

NC[C@H](CP(=O)(O)O)c1ccc(Cl)cc1
inactive: outcome [6] | Potency [7] | activity change, negative = inhibition ([19]; at 38 µM (top of the series)) 3.15% | outcome [8] | Potency [1] > 46 µM | Potency [2] > 46 µM | outcome [9] | Potency [10] | outcome [11] | outcome [12] | outcome [13] | outcome [14] | outcome [15] | outcome [16] | outcome [17] | Potency [4] | Potency [5]

COc1ccc2[nH]cc(CCN(C)C)c2c1
inactive: outcome [6] | activity change, negative = inhibition ([19]; at 17.2 µM (top of the series)) -12.1% | activity change, negative = inhibition ([19]; at 38 µM (top of the series)) -5.37% | outcome [8] | Potency [1] > 46 µM and > 20.6 µM | Potency [2] > 46 µM | outcome [9] | Potency [10] | outcome [11] | outcome [12] | outcome [13] | outcome [14] | outcome [15] | outcome [16] | outcome [17] | Potency [5]
active: Potency [7] 15.8 µM

CC(C)[C@@]1(NC(=O)[C@H]2CC3c4cccc5[nH]cc(c45)C[C@H]3N(C)C2)O[C@@]2(O)C3CCCN3C(=O)[C@@H](Cc3ccccc3)N2C1=O (some centres not stated)
inactive: Potency [5]

NC[C@H](CC(=O)O)c1ccc(Cl)cc1
inactive: Potency [1] > 46 µM | Potency [2] > 46 µM | outcome [9] | Potency [10] | Potency [4] | Potency [5]

— PubChem BioAssay (NCATS)
